The values that follow come from PubChem BioAssay (NCI).

SMILES strings stand for the structures. This is part of a sample that, as a whole, favours compounds with a hit. Of some 83,000 tested, about 20% had one in any assay.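 Assay: single dose, 48 h. Readout: percent growth (0 = no net growth; negative = cell death). Active: <10.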 Values without a mark were called inactive. Activity calls are given as the source filed them.

Among the test systems are SR leukemia; RPMI-8226 leukemia; OVCAR-8 ovarian; OVCAR-5 ovarian; SK-OV-3 ovarian; IGROV1 ovarian; OVCAR-3 ovarian; HS 578T breast; NCI/ADR-RES ovarian; T-47D breast; BT-549 breast; MDA-MB-435 melanoma; SW-620 colon; MCF7 breast; HCT-116 colon; HCC-2998 colon; KM12 colon; OVCAR-4 ovarian.
Common to all, as to test: NCI-60 one-dose screen, 48 h (100 = growth as untreated, 0 = no growth, -100 = all killed)
Holding throughout (details): 10 µM unless noted

`CCOC(=O)NNc1[nH]c(-c2ccc(OC)cc2)cc1C#N`: the growth in the experiment with SR leukemia is -2.04% (active); with RPMI-8226 leukemia, 91.2%; in the experiment on OVCAR-8 ovarian, 99.5%; with OVCAR-5 ovarian, 87.7%; in the experiment on SK-OV-3 ovarian, 111%; in the experiment on IGROV1 ovarian, 57.5%. For the same compound, the growth with OVCAR-3 ovarian was 107%; in the experiment with HS 578T breast, 96.3%; in the experiment with NCI/ADR-RES ovarian, 88.9%; in the experiment on T-47D breast, 44.1%; in the experiment with BT-549 breast it was 101%; with MDA-MB-435 melanoma it was 85%. For the same compound, the growth in the experiment with SW-620 colon was 107%; in the experiment with MCF7 breast it was 69.2%; in the experiment with HCT-116 colon, 85.4%; in the experiment on HCC-2998 colon it was 39.1%; in the experiment with KM12 colon, 74.7%.
Regarding `COc1ccc(Cn2cc3c(c2-c2ccccc2)CCc2cnoc2-3)cc1N`, the growth with SR leukemia was 11.8%; with RPMI-8226 leukemia, 23.5%; with OVCAR-8 ovarian, 30%; in the experiment on OVCAR-5 ovarian, 54.5%; with OVCAR-4 ovarian it was 44.5%; in the experiment on SK-OV-3 ovarian it was -4.08% (active). Also, the growth with OVCAR-3 ovarian was -19.5% (active); in the experiment on HS 578T breast, 10.4%; with NCI/ADR-RES ovarian, -1.43% (active); in the experiment with BT-549 breast it was 36.2%; in the experiment with MDA-MB-435 melanoma, -27.9% (active); in the experiment on SW-620 colon it was 23.5%. Moreover, the growth with MCF7 breast was 16%; in the experiment with HCT-116 colon, 9.53% (active); with HCC-2998 colon, -1.21% (active); in the experiment with KM12 colon, 6.52% (active).
As to `CC1(C)Oc2cc3oc(=O)ccc3cc2C[C@@H]1OCCOS(=O)(=O)c1ccc(C#N)cc1`, the growth with SR leukemia was 107%; in the experiment with RPMI-8226 leukemia it was 91.9%; in the experiment with OVCAR-8 ovarian, 92.7%; in the experiment on OVCAR-5 ovarian, 97.9%; in the experiment on OVCAR-4 ovarian, 88%; with IGROV1 ovarian, 100%. Also, the growth is 96% in the experiment with OVCAR-3 ovarian; 89.7% with HS 578T breast; 96.1% in the experiment with NCI/ADR-RES ovarian; 90.3% in the experiment on BT-549 breast; 94.9% with MDA-MB-435 melanoma; 89.3% with SW-620 colon. Also, the growth in the experiment with MCF7 breast was 82.3%; in the experiment on HCT-116 colon, 110%; with HCC-2998 colon, 103%; with KM12 colon it was 103%.
`O=C(CBr)OCc1ccc([N+](=O)[O-])o1`: the growth in the experiment on SR leukemia is 88.1%; in the experiment on RPMI-8226 leukemia it was 86.3%; with OVCAR-8 ovarian, 96.9%; with OVCAR-5 ovarian, 101%; in the experiment on SK-OV-3 ovarian it was 105%; with IGROV1 ovarian it was 10.5%. The growth in the experiment on OVCAR-3 ovarian was 104%; with HS 578T breast, 106%; in the experiment with NCI/ADR-RES ovarian, 101%; with T-47D breast, 95.2%; with BT-549 breast, 118%; with MDA-MB-435 melanoma it was 107%. The growth was 83.2% in the experiment with SW-620 colon; 98.4% in the experiment on MCF7 breast; 106% in the experiment with HCT-116 colon; 95.2% in the experiment with HCC-2998 colon; 105% with KM12 colon.
With `CCN(CC)C(=O)C1(C)CCCC2(C)c3cc(OC(C)=O)ccc3CCC12` (centres undefined), the growth was 62.8% in the experiment with SR leukemia; 58.8% with RPMI-8226 leukemia; 86.4% with OVCAR-8 ovarian; 96.9% in the experiment on OVCAR-5 ovarian; 94.1% in the experiment on SK-OV-3 ovarian; 79.9% in the experiment on IGROV1 ovarian. Besides, the growth is 88.8% with OVCAR-3 ovarian; 84.1% in the experiment on HS 578T breast; 85.8% in the experiment on NCI/ADR-RES ovarian; 71.7% in the experiment on T-47D breast; 95.4% in the experiment on BT-549 breast; 72.9% with MDA-MB-435 melanoma. Further, the growth with SW-620 colon was 89.1%; in the experiment on MCF7 breast, 87.9%; in the experiment on HCT-116 colon, 84.9%; in the experiment with HCC-2998 colon, 109%; in the experiment on KM12 colon, 82.2%.
In the case of `CC1(C)NCCC[C@]2(C)[C@H]3CC=C4[C@@H]5C[C@](C)(COC(=O)c6ccccc6C(=O)O)CC[C@]5(C)CC[C@@]4(C)[C@]3(C)CC[C@@H]12`, the growth is 25.2% in the experiment on SR leukemia; 19.2% with RPMI-8226 leukemia; 83.7% with OVCAR-8 ovarian; 88.8% in the experiment with OVCAR-5 ovarian; 51.3% in the experiment on OVCAR-4 ovarian; 59.2% in the experiment with IGROV1 ovarian. In addition, the growth was 60% in the experiment with OVCAR-3 ovarian; 63% in the experiment with HS 578T breast; 78.2% in the experiment on NCI/ADR-RES ovarian; 72.4% in the experiment with BT-549 breast; 62.4% with MDA-MB-435 melanoma; 67.2% with SW-620 colon. The growth was 41.1% with MCF7 breast, 16.5% with HCT-116 colon, 73.4% in the experiment with HCC-2998 colon and 55.2% with KM12 colon.
As for `COC(c1ccccc1)C(Br)C(=O)c1ccccc1` (centres undefined), the growth in the experiment on SR leukemia was 79.7%; with RPMI-8226 leukemia, 90.6%; in the experiment with OVCAR-8 ovarian, 92.1%; in the experiment on OVCAR-5 ovarian it was 108%; with OVCAR-4 ovarian, 93.1%; in the experiment on IGROV1 ovarian, 96.6%. The growth in the experiment with OVCAR-3 ovarian is 115%; in the experiment with HS 578T breast, 111%; with NCI/ADR-RES ovarian it was 104%; in the experiment with BT-549 breast, 92.4%; in the experiment on MDA-MB-435 melanoma, 96.3%; in the experiment on SW-620 colon, 125%. Besides, the figures for the growth with HCT-116 colon and with KM12 colon were 87.7% and 114%, respectively.
As to `COc1ccc2oc(=O)cc(CN3C(=O)S/C(=C\c4ccc(Cl)cc4)C3=O)c2c1`, the growth in the experiment with SR leukemia was 71.8%; with RPMI-8226 leukemia, 73.1%; in the experiment on OVCAR-8 ovarian it was 100%; with OVCAR-5 ovarian it was 97.3%; in the experiment on SK-OV-3 ovarian, 113%; in the experiment on IGROV1 ovarian, 102%. The growth was 89.1% in the experiment with OVCAR-3 ovarian; 108% in the experiment on HS 578T breast; 94.6% in the experiment with NCI/ADR-RES ovarian; 91.5% with BT-549 breast; 105% with MDA-MB-435 melanoma; 108% with SW-620 colon. Further, the growth in the experiment on MCF7 breast was 86.9%; in the experiment with HCT-116 colon it was 84.8%; with HCC-2998 colon it was 104%; with KM12 colon, 96.1%.
Take `Nc1nc(-c2cccc(Br)c2)cc(-c2cc3ccccc3oc2=O)n1`: the growth in the experiment on SR leukemia is 89.6%; with RPMI-8226 leukemia, 98.7%; in the experiment with OVCAR-8 ovarian, 97.2%; in the experiment with OVCAR-5 ovarian, 106%; in the experiment on SK-OV-3 ovarian, 97.8%; in the experiment on IGROV1 ovarian it was 67.2%. Moreover, the growth was 99.6% in the experiment with OVCAR-3 ovarian; 87.3% with HS 578T breast; 105% in the experiment with NCI/ADR-RES ovarian; 83.2% in the experiment on T-47D breast; 117% with MDA-MB-435 melanoma; 105% with SW-620 colon. Further, the growth with MCF7 breast is 57.6%; in the experiment on HCT-116 colon it was 85.5%; in the experiment with KM12 colon it was 99.2%.
Regarding `O=C1c2ccccc2CCc2ccccc21`, the growth with SR leukemia is 104%; in the experiment with RPMI-8226 leukemia, 108%; with OVCAR-8 ovarian, 99.3%; with OVCAR-5 ovarian, 93.7%; in the experiment on OVCAR-4 ovarian it was 104%; with IGROV1 ovarian it was 93%. The growth with OVCAR-3 ovarian was 103%; in the experiment with HS 578T breast, 105%; in the experiment on NCI/ADR-RES ovarian, 101%; with BT-549 breast it was 99%; in the experiment on MDA-MB-435 melanoma it was 100%; with SW-620 colon it was 99.3%. In addition, the growth is 94.9% in the experiment on MCF7 breast, 98.2% with HCT-116 colon, 97.5% with HCC-2998 colon and 102% in the experiment on KM12 colon.
For `COCn1c(C(=O)OC)cc2oc(/C=C3/SC(=S)N(N)C3=O)cc21`, the growth with SR leukemia is 45.7%; with RPMI-8226 leukemia it was 79.2%; in the experiment with OVCAR-8 ovarian it was 98%; in the experiment with OVCAR-5 ovarian, 108%; with OVCAR-4 ovarian it was 97.2%; in the experiment on SK-OV-3 ovarian, 89.6%. The growth with OVCAR-3 ovarian is 81.1%; in the experiment on NCI/ADR-RES ovarian, 112%; with T-47D breast, 94.4%; in the experiment with BT-549 breast, 80.8%; in the experiment with MDA-MB-435 melanoma, 94.9%; with SW-620 colon, 97.6%. The growth is 93.8% with HCT-116 colon, 102% in the experiment with HCC-2998 colon and 92.3% in the experiment on KM12 colon.
As to `CCc1ccc(C(=Nc2ccc(N(C)C(=O)CN3CCN(C)CC3)cc2)c2c(O)[nH]c3ccc(C(=O)OC)cc23)cc1`, the growth is -27.7% (active) in the experiment with SR leukemia; -46.9% (active) in the experiment on RPMI-8226 leukemia; -34.5% (active) in the experiment on OVCAR-8 ovarian; -58.1% (active) in the experiment on OVCAR-5 ovarian; -61.3% (active) in the experiment on OVCAR-4 ovarian; -61.5% (active) with SK-OV-3 ovarian. Further, the growth is -69.9% (active) in the experiment on OVCAR-3 ovarian; -48.7% (active) in the experiment on HS 578T breast; 10.5% with NCI/ADR-RES ovarian; -87.9% (active) in the experiment with BT-549 breast; -20.5% (active) in the experiment with MDA-MB-435 melanoma; -67.3% (active) with SW-620 colon. The growth in the experiment with MCF7 breast was -68.4% (active); in the experiment on HCT-116 colon, -67.9% (active); in the experiment on HCC-2998 colon it was -92% (active); in the experiment on KM12 colon, -60.8% (active).
For the compound `Cc1cc2cn3c4ccc(O)cc4nc(N)c3c2cc1C`, the growth is -23.5% (active) with SR leukemia; -20.1% (active) in the experiment with RPMI-8226 leukemia; 5.39% (active) with OVCAR-8 ovarian; 28.9% in the experiment on OVCAR-5 ovarian; 3% (active) with IGROV1 ovarian; 16.5% in the experiment with OVCAR-3 ovarian. In addition, the growth was -16.3% (active) in the experiment on HS 578T breast; 9.17% (active) with NCI/ADR-RES ovarian; -31.2% (active) in the experiment with MDA-MB-435 melanoma; -46.8% (active) with MCF7 breast; -100% (active) with HCT-116 colon; 6.3% (active) in the experiment on KM12 colon.
For `O=C(Oc1ccccc1)c1ccccc1Cl`, the growth with SR leukemia is 104%; in the experiment on RPMI-8226 leukemia it was 62.9%; with OVCAR-8 ovarian, 104%; with OVCAR-5 ovarian, 90.7%; in the experiment with SK-OV-3 ovarian, 101%; with IGROV1 ovarian it was 109%. The growth in the experiment on OVCAR-3 ovarian was 97.3%; in the experiment on NCI/ADR-RES ovarian, 104%; with T-47D breast it was 100%; in the experiment with BT-549 breast it was 96.8%; with MDA-MB-435 melanoma, 103%; with SW-620 colon it was 104%. In addition, the growth was 102% with MCF7 breast, 102% with HCT-116 colon, 108% with HCC-2998 colon and 98.9% in the experiment on KM12 colon.
